According to the supplement of paper PMC12024529:

system: HEK293 WT BDD-FVIII-Gluc; experiment: secreted FVIII-Gluc luciferase Z-score vs DMSO control; higher = more FVIII-Gluc secretion; details: 5 µM
Description: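 Natural plant-compound library (480 compounds, ST catalogue IDs) screened on HEK293 cells stably expressing WT BDD-FVIII-Gaussia luciferase fusion at 5 µM. Secreted Gluc activity in the medium is given as a Z-score relative to DMSO controls.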

Row | SMILES | secreted FVIII-Gluc luciferase Z-score
1 | OC[C@H]1O[C@@H](OC[C@H]2O[C@@H](O)[C@H](O)[C@@H](O)[C@@H]2O)[C@H](O)[C@@H](O)[C@@H]1O | 0.42
2 | O=c1cc(-c2ccccc2)oc2cccc(O)c12 | -0.455
3 | N[C@@H](Cc1ccc(O)cc1)C(=O)O | 0.446
4 | Cc1ccc(C(=O)[C@@H]2[C@H]3C4COC(O4)C(=O)[C@@H]3[C@H]3C=Cc4ccccc4N32)cc1 (stereo not given in full) | -0.368
5 | CCC(C)C(=O)O[C@H]1C[C@@H](C)C=C2C=C[C@H](C)[C@H](CC[C@@H]3C[C@@H](O)CC(=O)O3)[C@H]21 (stereo not given in full) | -0.369
6 | O=c1c(-c2ccc(O[C@@H]3O[C@H](CO)[C@@H](O)[C@H](O)[C@H]3O)cc2)coc2cc(O)cc(O)c12 | 0.683
7 | c1coc(CNc2ncnc3nc[nH]c23)c1 | 0.193
8 | CN1C(CC(=O)c2ccccc2)CCC[C@H]1C[C@H](O)c1ccccc1 (stereo not given in full) | 0.401
9 | COc1ccccc1-c1cc(=O)c2cc(O)ccc2o1 | 0.281
10 | Nc1ncnc2c1ncn2[C@@H]1O[C@H](COP(=O)(O)OP(=O)(O)O)[C@@H](O)[C@H]1O | 0.0418
11 | Nc1ncnc2c1ncn2[C@H]1C[C@H](O)[C@@H](CO)O1 | 1.23
12 | CC1=CCC2(C)CCC(O)(C(C)C)C2C(OC(=O)c2ccc(O)cc2)C1 (stereo not given) | 0.752
13 | COc1ccccc1CC(Cc1nc2ccccc2[nH]1)c1nc2ccccc2[nH]1 (stereo not given) | 0.163
14 | COc1ccc2[nH]cc(CCNC(C)=O)c2c1 | 0.108
15 | CO[C@H]1/C=C/O[C@@]2(C)Oc3c(C)c(O)c4c(O)c(cc(O)c4c3C2=O)NC(=O)/C(C)=C\C=C\[C@H](C)[C@H](O)[C@@H](C)[C@@H](O)[C@@H](C)[C@H](OC(C)=O)[C@@H]1C | -0.224
16 | COc1cc2oc(-c3ccccc3)cc(=O)c2cc1OC | 0.82
17 | COc1cc2cc(Oc3ccc4ccc(=O)oc4c3)c(=O)oc2cc1OC(C)=O | 0.744
18 | OC1CCC2Cc3ccccc3N=C12 (stereo not given) | -0.361
19 | COc1ccccc1-c1oc2ccccc2c(=O)c1OC | 1.49
20 | Cc1cc(O)c2c(c1)C(=O)c1cc(O)cc(O)c1C2=O | -0.0482

Row | SMILES | secreted FVIII-Gluc luciferase Z-score
21 | COc1ccc(-c2oc3cc(OC)c(OC(C)=O)c(OC)c3c(=O)c2OC)cc1OC(C)=O | -0.47
22 | CC[C@H](CC[C@@H](C)[C@H]1CC[C@H]2[C@@H]3CC=C4C[C@@H](O)CC[C@]4(C)[C@H]3CC[C@]12C)C(C)C | -0.318
23 | COc1cc(C=O)ccc1O | 0.374
24 | C/C=C(\C)C(=O)OC1CC2(C)OC2C(OC(C)=O)C2(C)CCC(O)(C(C)C)C12 (stereo not given) | -0.754
25 | O=c1ccn([C@H]2C[C@H](O)[C@@H](CO)O2)c(=O)[nH]1 | 0.515
26 | CC[C@H](/C=C/[C@@H](C)[C@H]1CC[C@H]2[C@@H]3CC=C4C[C@@H](O)CC[C@]4(C)[C@H]3CC[C@]12C)C(C)C | 0.586
27 | CC(=O)OC1CCC2(C)C(CCC3(C)C2C(=O)C=C2C4CC(C)(C(=O)OCCN5CCCCC5)CCC4(C)CCC23C)C1(C)C (stereo not given) | 0.64
28 | COc1cc2c(Cc3c4c5c(cc(OC)c(OC)c5c5c(OC)c(OC)ccc35)CCN4C)c3c4c(cc(OC)c(OC)c4c2cc1OC)CCN3C | -0.165
29 | C=C1C(=O)O[C@@H]2C3OC3(C)CC/C=C(\C)CC[C@@H]12 (stereo not given in full) | -0.0355
30 | COC(=O)[C@@H]1[C@H]2C[C@H]3c4[nH]c5ccccc5c4CCN3C[C@@H]2CC[C@@H]1O | 0.00333
31 | CC(C)=CCC[C@H](C)CCO | 0.0595
32 | C=C1CCC2OC2(C)CCC2C1CC2(C)C (stereo not given) | 0.146
33 | NCCC(=O)N[C@@H](Cc1cnc[nH]1)C(=O)O | -1.31
34 | COc1cc([C@@H]2Oc3cc(C4Oc5cc(O)cc(O)c5C(=O)[C@H]4O)ccc3O[C@H]2CO)ccc1O (stereo not given in full) | 0.0424
35 | CCOC(=O)CCC(=O)OC1C(OC2C(C)C(OC3CC(C)(OC)C(O)C(C)O3)C(C)C(=O)OC(CC)C(C)(O)C(O)C(C)C(=O)C(C)CC2(C)O)OC(C)CC1N(C)C (stereo not given) | 0.0842
36 | O=c1cc(-c2ccccc2O)oc2ccc3ccccc3c12 | 0.197
37 | C[C@H](O)[C@H](O)[C@@H](O)c1cnc2nc(N)[nH]c(=O)c2n1 | 0.588
38 | N=C(N)NCCC[C@H](N)C(=O)O | 0.938
39 | C[C@@H]1O[C@@H](O[C@H]2[C@H](Oc3cc(O)c4c(c3)O[C@H](c3ccc(O)cc3)CC4=O)O[C@H](CO)[C@@H](O)[C@@H]2O)[C@H](O)[C@H](O)[C@H]1O | 1.39
40 | O=c1c(O)c(-c2ccc(O)cc2)oc2ccc(O)cc12 | 0.433
